Inconclusive results are not listed. A call without a number means that no potency is given here. Calls of active or inactive are those of the source. Calls follow the shape of the dose curve; as a rule, active = well fitted inhibition curve with a large enough effect; inconclusive = small, poorly fitted or top-dose-only effect; inactive = flat fitted curve, though single readings scatter. Where a SMILES comes first, the peptide text is derived from it. [ ]: non-standard residue; d: D form. PhLac = O=C(O)[CH](O)Cc1ccccc1; NMeV = CN[CH](C(=O)O)C(C)C
Experiment: Primary qHTS for inhibitors of nuclear receptor binding SET domain protein 2 (NSD2) in an isogenic RCH-ACV NSD2 p.E1099K mutant (9B) (AID 1645876); also: nearly all actives have a fitted effect of over 70% in size
Conditions: RCH-ACV (leukaemia line) NSD2 E1099K (9B) viability, CellTiter-Glo, 72 h; series mostly up to 44.9 µM

Q: With C[C@H]1[C@H](C)CC[C@]2(C(=O)O)CC[C@]3(C(=O)O)C(=CCC4[C@@]5(C)CC[C@H](O[C@@H]6O[C@H](C)[C@@H](O)[C@H](O)[C@H]6O)C(C)(C)C5CC[C@]43C)[C@H]12 (stereo not given in full) as the molecule, how does the Potency read?
A: Its Potency is “inactive”.

Q: With CN1C(=O)c2ccccc2-n2c(nc3ccccc3c2=O)/C1=C/c1ccccc1 as the molecule, how does the Potency read?
A: Its Potency is “inactive”.

Q: Which Potency does the source give for CC(=O)OC[C@@]12[C@H](O)C[C@@H](C)[C@]3(C[C@@H](c4ccoc4)OC3=O)[C@H]1C[C@H](O)C[C@]21CO1 here?
A: The Potency was “inactive”.

Q: With COC1CC(=O)CCC(C)OC(=O)CC1O (stereo not given) as the molecule, how does the Potency read?
A: Its Potency is “inactive”.

Q: Which Potency does the source give for O=c1ccn(C2OC(CO)C(O)C2O)c(=O)[nH]1 (stereo not given) here?
A: The Potency was “inactive”.

Q: For CC(C)C(C(=O)N1CCCC1C(=O)O)N(C)C(=O)C(O)Cc1ccccc1 (stereo not given) (H-[PhLac]-[NMeV]-Pro-OH; configuration not given here), which Potency is on record?
A: Its Potency is “inactive”.

Q: For COc1ccc2c(c1)O[C@H](O[C@@H]1O[C@H](CO)[C@@H](O)[C@H](O)[C@H]1O)C(=O)N2, which Potency is on record?
A: The Potency was “inactive”.

Q: Which Potency does the source give for CC(=O)O[C@@H]1[C@@H](OC(=O)/C=C/c2ccccc2)[C@H](C)O[C@@H](O[C@H]2[C@@H]3C=CO[C@@H](O[C@@H]4O[C@H](CO)[C@@H](O)[C@H](O)[C@H]4O)[C@@H]3[C@@]3(CO)O[C@@H]23)[C@@H]1OC(C)=O here?
A: Its Potency is “inactive”.

Q: With CC1CCC2(C(=O)OC3OC(CO)C(O)C(O)C3O)CCC3(C)C(=CCC4C5(C)CC(O)C(O)C(C)(C(=O)O)C5CCC43C)C2C1(C)O (stereo not given) as the molecule, how does the Potency read?
A: Its Potency is “inactive”.

Q: With C=C1C[C@]23C[C@H]1CC[C@H]2[C@]1(C)CCC[C@@]2(CO)C(=O)O[C@H]([C@H]21)[C@@H]3O as the molecule, how does the Potency read?
A: Its Potency is “inactive”.

— PubChem BioAssay (NCATS)
